About 79,000 compounds went through this panel and 15% of them were active in at least one assay; those are over-represented in the sample as a whole. The source made the active and inactive calls. Rule as the data show it: active = growth inhibition above about 70%; inactive = the rest.
Tests used:
[1] = NCI Yeast Anticancer Drug Screen. Data for the rad52 strain (AID 147);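 also: 0% = growth of vehicle-treated control cultures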; settings: S. cerevisiae rad52 mutant growth inhibition, hits give high values
In short: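 Yeast strain carrying a DNA damage repair alteration was exposed to test compounds. Growth inhibition was measured relative to vehicle-treated controls.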

[2] = NCI Yeast Anticancer Drug Screen. Data for the wt1 strain (AID 149);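 also: 0% = growth of vehicle-treated wt1 cultures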; settings: S. cerevisiae wt1 strain (SPY 50644) growth inhibition, hits give high values
In short: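 Measured: growth of wt1 yeast under compound versus vehicle treatment, reported as inhibition.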

[3] = NCI Yeast Anticancer Drug Screen. Data for the rad50EPP+ strain (AID 151);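 also: 0% = growth of vehicle-treated control cultures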; settings: S. cerevisiae rad50 mutant strain, hits give high values
In short: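 Yeast strain carrying rad50 alteration (rad50EPP+) exposed to compounds; growth inhibition measured relative to vehicle-treated controls.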

[4] = NCI Yeast Anticancer Drug Screen. Data for the mgt1 strain (AID 153); settings: S. cerevisiae mgt1 mutant growth inhibition, hits give high values
In short: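 Yeast mgt1 strain (DNA repair/cell-cycle alteration panel) exposed to compounds; growth inhibition measured relative to vehicle-treated controls.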

[5] = NCI Yeast Anticancer Drug Screen. Data for the rad50 strain (AID 155);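 also: 0% = growth of vehicle-only cultures of the same strain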; settings: S. cerevisiae rad50 strain growth inhibition, hits give high values
In short: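 Growth of the mutant yeast was measured after compound exposure and referenced to vehicle-treated cultures.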

[6] = NCI Yeast Anticancer Drug Screen. Data for the mec2-1 strain (AID 157); settings: S. cerevisiae mec2-1 strain, hits give high values
In short: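 mec2-1 yeast strain, carrying an alteration in DNA damage repair or cell cycle control, was exposed to compounds; growth inhibition was measured relative to vehicle-treated controls.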

[7] = NCI Yeast Anticancer Drug Screen. Data for the rad14 strain (AID 159);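 also: 0% = growth of vehicle-treated control cultures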; settings: S. cerevisiae rad14 strain growth inhibition, hits give high values
In short: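 Here, inhibition of yeast growth was measured after compound exposure, using a strain with a genetic defect in DNA damage repair and vehicle-treated cultures as the reference.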

[8] = NCI Yeast Anticancer Drug Screen. Data for the CLN2oe strain (AID 163);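 also: 0% = growth of vehicle-only control cultures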; settings: S. cerevisiae CLN2oe strain, hits give high values
In short: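 Yeast cells carrying a defined cell-cycle control alteration were exposed to test compounds. Growth inhibition was scored against vehicle-treated control cultures.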

[9] = NCI Yeast Anticancer Drug Screen. Data for the cln2 rad14 strain (AID 165);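 also: 0% = growth equal to vehicle treated cultures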; settings: S. cerevisiae cln2 rad14 strain, hits give high values
In short: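 Yeast carrying cln2 and rad14 alterations (cell cycle control and DNA damage repair) were exposed to compounds. Growth inhibition was measured against vehicle-treated controls.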

[10] = NCI Yeast Anticancer Drug Screen. Data for the bub3 strain (AID 167); settings: S. cerevisiae bub3 mutant strain, hits give high values
In short: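 Whole-cell yeast assay. The mutant strain was incubated with compounds, and growth inhibition was determined by comparison with vehicle-treated cells.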

[11] = NCI Yeast Anticancer Drug Screen. Data for the wt2 strain (AID 169);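 also: 0% = growth of vehicle-treated yeast cultures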; settings: S. cerevisiae wt2 strain growth inhibition, hits give high values
In short: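 Yeast cells were exposed to test compounds, and growth inhibition was measured relative to vehicle-treated controls.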

[12] = NCI Yeast Anticancer Drug Screen. Data for the mlh1 strain (AID 171);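 also: 0% = growth of vehicle-treated control cultures of the same strain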; settings: S. cerevisiae mlh1 strain growth inhibition, hits give high values
In short: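 Yeast carrying a defined genetic alteration in DNA damage repair or cell cycle control were exposed to test compounds. Growth inhibition was measured relative to vehicle-treated controls.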

[13] = NCI Yeast Anticancer Drug Screen. Data for the sgs1 strain (AID 173);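 also: 0% = growth of vehicle-only control cultures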; settings: S. cerevisiae sgs1 mutant, hits give high values
In short: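 Yeast mutant strains carrying defined defects in DNA damage repair or cell cycle control were exposed to test compounds. Growth inhibition was scored against vehicle-treated controls.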

[14] = NCI Yeast Anticancer Drug Screen. Data for the mlh1 rad18 strain (AID 175); settings: S. cerevisiae mlh1 rad18 strain growth inhibition, hits give high values
In short: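 Growth inhibition of the yeast strain was measured after compound exposure and expressed relative to vehicle-treated controls. The strain carries defined defects in DNA damage repair.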

[15] = NCI Yeast Anticancer Drug Screen. Data for the rad18 strain (AID 177); settings: S. cerevisiae rad18 mutant growth inhibition, hits give high values
In short: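 Yeast carrying a defined DNA damage repair alteration were exposed to compounds. Growth inhibition was expressed relative to vehicle-treated controls.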

[16] = at 5.0 µM (retest, dose inferred, filed as 0.5)
[17] = at 50.0 µM (retest, dose inferred, filed as 5.0)

Measured: growth inhibition

C/C(=N\Sc1ccccc1)c1ccccc1O
active: [1]; at 100.0 µM 85% | [3]; at 100.0 µM 91% | [5]; [17] 71% | [5]; at 50.0 µM 79% | [5]; at 100.0 µM 90% | [12]; at 100.0 µM 79% | [13]; at 100.0 µM 91% | [14]; at 50.0 µM 94.2% | [15]; at 100.0 µM 90%
inactive: [1]; at 1.2 µM 1% | [1]; at 3.7 µM 4% | [1]; at 11.0 µM 2% | [1]; at 33.0 µM 21% | [2]; at 1.2 µM -3% | [2]; at 3.7 µM -4% | [2]; at 11.0 µM -4% | [2]; at 33.0 µM 4% | [2]; at 100.0 µM 64% | [3]; at 1.2 µM 3% | [3]; at 3.7 µM 5% | [3]; at 11.0 µM 9% | [3]; at 33.0 µM 35% | [4]; at 1.2 µM 2% | [4]; at 3.7 µM -2% | [4]; at 11.0 µM -1% | [4]; at 33.0 µM 8% | [4]; at 100.0 µM 62% | [5]; at 1.2 µM -3% | [5]; at 3.7 µM -4% | [5]; [16] -144% | [5]; at 11.0 µM 7% | [5]; at 33.0 µM 16% | [6]; at 1.2 µM -1% | [6]; at 3.7 µM 2% | [6]; [16] -48% | [6]; at 11.0 µM -11% | [6]; at 33.0 µM -1% | [6]; [17] -4% | [6]; at 50.0 µM 51.5% | [6]; at 100.0 µM 62% | [7]; at 1.2 µM -4% | [7]; at 3.7 µM -9% | [7]; at 11.0 µM -5% | [7]; at 33.0 µM 9% | [7]; at 100.0 µM 63% | [8]; at 1.2 µM 2% | [8]; at 3.7 µM -1% | [8]; at 11.0 µM 2% | [8]; at 33.0 µM 1% | [8]; at 100.0 µM 39% | [9]; [16] -59% | [9]; [17] -38% | [9]; at 50.0 µM 11.5% | [10]; at 1.2 µM 0% | [10]; at 3.7 µM 2% | [10]; [16] -62% | [10]; at 11.0 µM -1% | [10]; at 33.0 µM 5% | [10]; [17] 55% | [10]; at 50.0 µM 49.2% | [10]; at 100.0 µM 53% | [11]; at 1.2 µM 1% | [11]; at 3.7 µM 2% | [11]; at 11.0 µM 1% | [11]; at 33.0 µM 0% | [11]; at 100.0 µM 62% | [12]; at 1.2 µM 2% | [12]; at 3.7 µM 3% | [12]; at 11.0 µM -2% | [12]; at 33.0 µM 13% | [13]; at 1.2 µM 1% | [13]; at 3.7 µM 4% | [13]; at 11.0 µM 10% | [13]; at 33.0 µM 35% | [14]; [16] -115% | [14]; [17] 59% | [15]; at 1.2 µM -2% | [15]; at 3.7 µM 0% | [15]; at 11.0 µM 4% | [15]; at 33.0 µM 21%
